{
  "source": "PubChem BioAssay AID1529",
  "about": "(NMMLSC, 2009)",
  "note": "Hit rate of the full screen: of about 290,000 compounds, about 4,200 (1.4%) were called active. The full list was thinned out, with actives kept by preference. A number with no mark means an inactive call.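 How the source made its calls: active means binding response more than 3 SD above or below the average of its plate-row segment, actives on both sides; inconclusive means wells at one plate position flagged as instrument error; inactive means the rest.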",
  "data": [
    {"biological_target": "Mitogen-activated protein kinase kinase kinase 3 (Homo sapiens) (UniProt Q99759)", "sequence (Q99759 whole entry, looked up)": "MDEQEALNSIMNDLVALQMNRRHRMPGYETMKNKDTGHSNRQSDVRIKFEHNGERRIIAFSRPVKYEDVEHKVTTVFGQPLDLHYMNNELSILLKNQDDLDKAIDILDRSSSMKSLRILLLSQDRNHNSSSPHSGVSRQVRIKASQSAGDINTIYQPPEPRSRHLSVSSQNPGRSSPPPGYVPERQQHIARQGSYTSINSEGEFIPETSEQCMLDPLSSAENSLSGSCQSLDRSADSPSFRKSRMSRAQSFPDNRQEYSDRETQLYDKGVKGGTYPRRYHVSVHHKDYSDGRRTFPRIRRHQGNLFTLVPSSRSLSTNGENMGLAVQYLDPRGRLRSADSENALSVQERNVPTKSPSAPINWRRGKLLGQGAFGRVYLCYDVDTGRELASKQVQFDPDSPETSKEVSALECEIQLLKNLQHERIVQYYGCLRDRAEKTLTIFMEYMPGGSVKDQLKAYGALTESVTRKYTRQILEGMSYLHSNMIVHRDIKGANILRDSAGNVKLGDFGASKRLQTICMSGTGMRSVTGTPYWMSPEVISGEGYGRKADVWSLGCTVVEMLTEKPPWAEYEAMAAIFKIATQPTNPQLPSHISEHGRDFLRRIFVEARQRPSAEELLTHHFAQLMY", "assay": "compounds raising or lowering MEK5 association with MEKK3 PB1 – biochemical, wildtype MEKK3, multiplex bead flow cytometry, Alexa488-MEK5, primary screen (AID 1529);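 further: Alexa488 bead fluorescence after subtracting the streptavidin-only scavenger bead signal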", "conditions": "bead-based flow cytometry, Alexa488-MEK5 binding to MEKK3; at 10 µM; actives lie on both sides; 0 = blocked by unlabeled MEK5, 100 = vehicle", "values": [
      {"smiles": "Cc1cccc(NC(=O)CN2C(=O)c3ccccc3C2=O)c1C", "binding response (% of control)": "110%"},
      {"smiles": "CC(=O)C1=C(O)C(=O)N(c2ccc(Br)cc2)C1c1ccc([N+](=O)[O-])cc1", "note": "(configuration not stated)", "binding response (% of control)": "98%"},
      {"smiles": "Cc1ccc(C(=O)N/C(=C/c2cccnc2)C(=O)O)cc1", "binding response (% of control)": "95%"},
      {"smiles": "C=C(C)CNC(=O)c1ccc(OC2CCN(C(=O)COC)CC2)cc1", "binding response (% of control)": "105%"},
      {"smiles": "Cc1c(C)n(Cc2ccc(Cl)cc2)c2ccc(C(=O)NCCCN3CCOCC3)cc12", "binding response (% of control)": "106%"},
      {"smiles": "COC(=O)c1cc(NC(=O)c2ccco2)ccc1N1CCOCC1", "binding response (% of control)": "95%"},
      {"smiles": "CC1CCC(NC(=O)c2ccc(N3CCCC3=O)cc2)CC1", "note": "(configuration not stated)", "binding response (% of control)": "104%"},
      {"smiles": "CCOC(=O)c1cc(S(=O)(=O)NCCc2ccc(OC)c(OC)c2)cn1C", "binding response (% of control)": "100%"},
      {"smiles": "COc1ccc(CNC(=O)C2CCN(S(=O)(=O)c3ccc(SC)cc3)CC2)cc1", "binding response (% of control)": "101%"},
      {"smiles": "Cc1nnc(NC(=O)C(c2ccccc2)c2ccccc2)s1", "binding response (% of control)": "98%"},
      {"smiles": "CCO[C@H]1OC(C(=O)N2CCOCC2)=C[C@@H](c2ccc3c(c2)OCO3)[C@@H]1CCCO", "binding response (% of control)": "81% [inhibitor] (active)"},
      {"smiles": "O=C(CN1C(=O)CSC1=O)N1CCCC(Nc2ccc(F)cc2)C1", "note": "(configuration not stated)", "binding response (% of control)": "102%"},
      {"smiles": "COc1ccc(C(CNC(=O)COc2ccccc2OC)N2CCCCC2)cc1", "note": "(configuration not stated)", "binding response (% of control)": "100%"},
      {"smiles": "CCOC(=O)/C=c1\\s/c(=C\\c2ccc(C#N)cc2)c(=O)n1CC(=O)Nc1cccc(C)c1C", "binding response (% of control)": "102%"},
      {"smiles": "CCOc1ccc(NC(=O)C/C(C)=N/NC(=O)Cc2cccs2)cc1", "binding response (% of control)": "99%"},
      {"smiles": "CCOC(=O)c1ccc(NC(=O)c2c(N)n(C)c(=O)[nH]c2=O)cc1", "binding response (% of control)": "89%"},
      {"smiles": "Cc1nc2ccc(S(=O)(=O)NC(C(=O)N3CCCCCC3)C(C)C)cc2s1", "note": "(configuration not stated)", "binding response (% of control)": "105%"},
      {"smiles": "Cc1ccccc1OCC(=O)Nc1ccc(S(=O)(=O)N2CCOCC2)cc1", "binding response (% of control)": "95%"},
      {"smiles": "O=C(Nc1ccc(Cl)cc1)Nc1ccc(C(=O)N2CCOCC2)cc1", "binding response (% of control)": "103%"},
      {"smiles": "CCCCCC(O)(CCN1CCCCC1)c1ccccc1", "note": "(configuration not stated)", "binding response (% of control)": "104%"},
      {"smiles": "CCOC(=O)c1cc2c(nc1NC(=S)Nc1ccccc1)CC(C)(CC)OC2", "note": "(configuration not stated)", "binding response (% of control)": "128% (active)"},
      {"smiles": "COC(=O)c1c(C)cc(O)c(C)c1O", "binding response (% of control)": "102%"},
      {"smiles": "Cc1ccc(OCC(=O)Nc2ccc3oc(=O)ccc3c2)cc1C", "binding response (% of control)": "102%"},
      {"smiles": "C/C(CC(=O)NC(C)(C)C)=N\\NC(=O)c1ccco1", "binding response (% of control)": "140% (active)"},
      {"smiles": "COc1ccccc1C(=O)N/C(=C/c1ccco1)C(=O)Nc1ccc(C(=O)O)cc1", "binding response (% of control)": "102%"},
      {"smiles": "CC1CN(C(=O)c2ccccc2NS(=O)(=O)c2cccc([N+](=O)[O-])c2)CC(C)O1", "note": "(configuration not stated)", "binding response (% of control)": "131% (active)"},
      {"smiles": "Cc1c(Cl)cccc1NC(=O)[C@@]1(CC(=O)O)CC(/C=C/c2ccccc2)=NO1", "binding response (% of control)": "96%"},
      {"smiles": "CCOC(=O)c1sc2nc(C)nc(SCC(N)=O)c2c1C", "binding response (% of control)": "132% (active)"},
      {"smiles": "COc1ccc(/C=C(\\NC(=O)c2ccc(OC)c(OC)c2)C(=O)NCCc2c[nH]c3ccccc23)cc1", "binding response (% of control)": "103%"},
      {"smiles": "CCOC(=O)CC1C(=O)NCCN1c1nc2c(C)cccn2c(=O)c1/C=C1\\SC(=S)N(C(C)CC)C1=O", "note": "(configuration not stated)", "binding response (% of control)": "93%"},
      {"smiles": "COc1ccc(S(=O)(=O)Nc2ccccc2C(=O)N2CCCC2)cc1C", "binding response (% of control)": "104%"},
      {"smiles": "Cc1ccc(Cn2c(C)c3cnn(CC(=O)NCc4ccccn4)c(=O)c3c2C)cc1", "binding response (% of control)": "100%"},
      {"smiles": "CCn1cc(CN2CCN(CC(C)(C)C)C(CCO)C2)c2ccccc21", "note": "(configuration not stated)", "binding response (% of control)": "107%"},
      {"smiles": "COc1ccc(NC(=O)Cn2nnc(C(=O)NCCc3ccc(OC)c(OC)c3)c2N)cc1", "binding response (% of control)": "2% [inhibitor] (active)"},
      {"smiles": "CCC(C)[C@H](NC(=O)N1c2ccccc2NC(=O)[C@@H]1C(C)C)C(=O)N[C@@H](Cc1ccccc1)C(=O)O", "note": "(some centres not stated)", "binding response (% of control)": "101%"},
      {"smiles": "COc1cccc(NC(=O)COc2cc(C)cc3oc(=O)cc(C)c23)c1", "binding response (% of control)": "103%"},
      {"smiles": "Cc1ccccc1N1CCN(C2CCCN(C(=O)c3ocnc3C)C2)CC1", "note": "(configuration not stated)", "binding response (% of control)": "106%"}
    ]}
  ]
}
